Experimental findings from PubChem BioAssay (NCI) are described below.

This is part of a sample that, as a whole, favours compounds with a hit. Of some 83,000 tested, about 20% had one in any assay.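 Percent growth is the endpoint: 0 to 100 indicates growth inhibition (40 means 60% inhibition), 0 means no net growth, and negative values indicate cell death.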 Active and inactive are the calls of the source. The calls were made as follows: active = growth percent below 10; inactive = the rest.

In the assay the test system is IGROV1 ovarian. The experiment in a line: NCI-60 one-dose screen, 48 h (100 = growth as untreated, 0 = no growth, -100 = all killed). The note with it: 10 µM unless noted.
With `N/C(=N\C(N)=N\c1nc2ccccc2s1)c1cccc(Cl)c1`, the growth was 75.9% (inactive).
To `CCOC(=O)[C@@H](C)C[C@H](Cc1ccccc1)NC(=O)c1csc([C@@H](C[C@H](C(C)C)N(C)C(=O)[C@@H](NC(=O)[C@H]2C[C@H](O[Si](C)(C)C(C)(C)C)CCN2C)C(C)C)OC(C)=O)n1` belongs 15.7% [9.25 µM] (inactive); to `COC(=O)/C=C1\S/C(=N\NC(=O)c2cc3ccc2/C=C\c2ccc(cc2)/C=C\3)N(c2ccccc2)C1=O`, 5.97% (active); to `NNC(=O)c1ccc(-n2nc(-c3ccccc3)c3ccccc32)cc1`, 73.7% (inactive).
Take `NC(=NCCCOc1ccc(F)cc1)Nc1ccc(I)cc1`: the growth is 66.3% (inactive).
To `N#CC1C(C#N)C(C(=O)c2ccc(Br)cc2)N2c3ccccc3C=CC12` (centres undefined) belongs 39.7% (inactive); to `CCN1C(=O)/C(=C/C(=O)OC)S/C1=N\NC(=O)c1cc2ccc1/C=C\c1ccc(cc1)/C=C\2`, 88.4% (inactive); to `COc1ccccc1/C=C1\Oc2cc(OCCN3CCCC3)ccc2C1=O`, 97.3% (inactive).
The value for `Cc1cc2nc3c4ccc(Br)cc4n(CCN(C)C)c3nc2cc1C` was 4.76% (active); that for `C/C(=N\Nc1cc(C)nc2ccc(Br)cc12)c1ccc([N+](=O)[O-])cc1` was 53.4% (inactive); that for `COc1cc(C2C3CC4CCCC[C@H]4N3[C@@]3(C(=O)Nc4cc(Cl)ccc43)C2C(=O)c2nc3ccccc3[nH]2)cc(OC)c1OC` (some centres undefined) was 62.1% (inactive).
In the case of `O=C1OC(Cc2ccccc2)C1c1ccccc1` (centres undefined), the growth was 101% (inactive).
`CC(Oc1ccc(C(=O)O)cc1C(F)(F)F)c1ccc(Oc2ccccc2)cn1` (centres undefined): the growth is 98.4% (inactive).
The value for `CC(Sc1nc2ccccc2c(=O)n1CCc1ccc(S(N)(=O)=O)cc1)C(=O)Nc1ccc(Cl)cc1` (centres undefined) was 86.3% (inactive); that for `CC1=CCC(OC(=O)C(C)(O)CCC(O)(C(=O)OC2(C)C=CC(O)(C(C)C)CC2)C(C)C)(C(C)C)CC1` (centres undefined) was 101% (inactive).
Turning to `ClC1=C(Br)C(Br)(Br)C(=C(Br)Br)C1(Br)Br`, the growth was 102% (inactive).
For the molecule `C=C1C(=O)O[C@H]2[C@H]1CC/C(CNC(=O)C(C)c1ccc(CC(C)C)cc1)=C\CC[C@@]1(C)O[C@@H]21` (some centres undefined), the growth was -36% (active).
With `CCCCCN1C=C/C(=C\C(=O)N2CCCc3ccccc32)c2ccccc21`, the growth was 77.9% (inactive).
The value for `N#Cc1cc(-c2nc3ccccc3s2)c(=O)n(NS(=O)(=O)c2ccccc2)c1N` was 98.7% (inactive); that for `CCCOc1ccc(/C=N/Nc2cc(C)nc3ccc(Cl)cc23)cc1` was 42.1% (inactive).
To `Cc1cccc(NC(=O)Nc2ccc(-n3cnc4cc(-c5ccc(O)cc5)ccc43)cc2)c1` belongs 33.2% (inactive); to `O=c1c2c(c(=O)n1O)c1c3ccc[nH]c3nc1c1nc3[nH]cccc3c12`, 63% (inactive); to `O=C(CNCCN1CCOCC1)N1c2cccc3cccc(c23)N(C(=O)CNCCN2CCOCC2)C1c1cn(-c2ccccc2)nc1-c1cccc([N+](=O)[O-])c1`, 74.3% (inactive).
To `O=Cc1cc2ccccc2nc1Oc1ccc(C(F)(F)F)cc1` belongs 68.3% (inactive); to `COc1ccc(C(=O)/C=C/c2cc3ccccc3n3nnnc23)cc1`, 109% (inactive); to `CN1CCN(C(=O)[C@]23CCC(C)(C)C[C@H]2C2=CC[C@@H]4[C@@]5(C)C/C(=C/c6cccnc6)C(=O)C(C)(C)[C@@H]5CC[C@@]4(C)[C@]2(C)CC3)CC1`, 85.6% (inactive).
As for `CCN(CC)c1ccc(/C=N/NC(=O)CSc2nc3ccccc3c(=O)n2CCc2ccc(S(N)(=O)=O)cc2)c(O)c1`, the growth is 13.7% (inactive).
`CCCCCCNC(=O)Nc1ccc2cc3ccc(NC(=O)NCCCCCC)cc3nc2c1`: the growth was 11.4% (inactive).
As for `CCNC(=O)Oc1ccc(/C(=C(\C)c2ccccc2)c2ccc(OCCN(CC)CC)cc2)cc1`, the growth was 84.3% (inactive).
Turning to `CC/C(=C\c1ccc(OC)cc1)C(=O)c1ccc(OC)cc1`, the growth was 67.2% (inactive).
The value for `CCc1ccc(CNc2ccc(N3CCOCC3)c(C(=O)O)c2)cc1` was 102% (inactive); that for `Cc1ccc(NS(=O)(=O)c2ccc(-c3cnc(C4CC4)o3)cc2)cc1C(F)(F)F` was 51.8% (inactive); that for `C/C(=N\NC(=O)CSc1nc2ccccc2c(=O)n1CCc1ccc(S(N)(=O)=O)cc1)c1ccccn1` was 45.5% (inactive).
Turning to `C=C(CBr)[C@@H]1CC[C@]2(COC(C)=O)CC[C@]3(C)[C@H](CC[C@@H]4[C@@]5(C)CCCNC(C)(C)[C@@H]5CC[C@]43C)[C@@H]12`, the growth is 60.1% (inactive).
